PubChem BioAssay AID434982 (The Scripps Research Institute Molecular Screening Center, 2010)
About 60 (0.4%) of roughly 15,000 compounds were called active. Rule as the data show it: active = activation above about 2.2%; inactive = the rest. Shown is part of a subset that was picked to be rich in actives.

Test: activates NOTCH signaling in reporter cells (AID 434982)
Conditions: NOTCH signaling luciferase reporter cells, luminescence; at 2.5 µM; stronger effect = higher value

SMILES | activation
COCCOc1ccc(NC(=S)N2CCOCC2)cc1 | 0.32% (inactive)
CC(=O)Nc1cccc([N+](=O)[O-])c1 | 6.11% (active)
O=C(O)CC(CC(=O)Nc1cc(C(F)(F)F)ccc1N1CCOCC1)c1ccccc1 (centres undefined) | -0.05% (inactive)
NC(=O)C1CCN(CC(O)COc2ccc(Cl)c(Cl)c2)CC1 (centres undefined) | -0.63% (inactive)
O=C(Nc1cccnc1Oc1ncnc2cc(Cl)ccc12)c1ccc(F)cc1 | -5.46% (inactive)
COc1cc(NC(=O)c2ncc(C(F)(F)F)cc2Cl)c(C(=O)O)cc1OC | -0.4% (inactive)
CC(C)(C)c1cc(C(=O)/C=C2/NC(=O)CS2)no1 | 0.5% (inactive)
NNC(=O)c1cc(OCC(F)(F)F)nc(OCC(F)(F)F)c1 | -0.48% (inactive)
Cc1nc(-c2nnc(SCC(=O)c3ccc(F)cc3)n2C)cs1 | -0.64% (inactive)
O=C(Cn1nnc(N2CCOCC2)n1)N/N=C/c1ccc(-c2cccc([N+](=O)[O-])c2)o1 | -0.66% (inactive)
O=c1[nH]/c(=C/c2ccc(OC(F)(F)F)cc2)c(=O)[nH]/c1=C/c1ccc(OC(F)(F)F)cc1 | -0.83% (inactive)
COc1cccc(/C=N/NC(=S)Nc2cc(C(F)(F)F)cc(C(F)(F)F)c2)c1O | -0.66% (inactive)
Cn1c(SCC(=O)c2ccc(Cl)cc2)nnc1-c1cnccc1C(F)(F)F | -0.25% (inactive)
CCCC1NC(=O)NC(C)=C1C(=O)OCC (centres undefined) | -0.61% (inactive)
COc1ccc(CCNC(=O)c2ccccc2-c2ccccc2C(=O)O)cc1OC | -0.75% (inactive)
OC(COc1ccc(Cl)c(Cl)c1)CN1CCC(Nc2nccc(C(F)(F)F)n2)CC1 (centres undefined) | -0.76% (inactive)
Cn1/c(=N\N=C2CCCCC2)sc2ccccc21 | 0.03% (inactive)
N/C(=N\OC(=O)CCn1cccc(C(F)(F)F)c1=O)c1ccc(OC(F)(F)F)cc1 | -0.58% (inactive)
O=C(CN1C(=O)/C(=C/c2ccccc2Cl)N=C1c1ccccc1)c1ccccc1 | -0.14% (inactive)
O=C(Nc1ccccc1)N1CCN(c2ncnc3sccc23)CC1 | -0.57% (inactive)

SMILES | activation
Cc1nnsc1C(=O)NN(C)c1ccc([N+](=O)[O-])cn1 | -0.31% (inactive)
O=C(CSc1nnc(-c2ccncc2)o1)N1CCc2ccccc21 | -0.94% (inactive)
CC(=O)Nc1ccc(F)cc1F | 3.83% (active)
O=C(Nn1cnnc1)c1ccc([N+](=O)[O-])cc1 | -0.58% (inactive)
O=S(=O)(CCSc1ccccc1NS(=O)(=O)c1cccs1)c1ccc(Cl)cc1 | -0.38% (inactive)
O=C(O)C#Cc1cccc2ccccc12 | -0.45% (inactive)
COc1cccc(NC(=S)NNC(=S)NC2CC3CCC2C3)c1 (centres undefined) | -0.54% (inactive)
Cc1c(NC(=S)Nc2ccccc2)c(=O)n(-c2ccccc2)n1C | -0.19% (inactive)
O=S(=O)(c1ccc(Cl)cc1)n1nccc1/C=C/c1cccs1 | 0.05% (inactive)
CCOC(=O)CCSc1cc(-n2cccc2)c(Cl)cc1[N+](=O)[O-] | -0.25% (inactive)
Cc1oc(C(C)(C)C)cc1C(=O)NC1Cc2ccccc2C1 | -0.44% (inactive)
CC(C)(C)c1csc(Sc2ccc([N+](=O)[O-])cc2[N+](=O)[O-])n1 | -0.69% (inactive)
CC(C)c1ccc(NNS(=O)(=O)c2ccc(Cl)c(Cl)c2)cc1 | -0.45% (inactive)
N#Cc1cc([N+](=O)[O-])c(N2CCCC2)cc1N1CCCC1 | -0.6% (inactive)
O=[N+]([O-])c1ccc(CSc2nnc(-c3ccncc3)o2)cc1 | 0.14% (inactive)
COC(=O)/C(=C/c1ccccc1)c1ccccc1 | -0.19% (inactive)
N#CC1(C#N)C(c2ccc(Cl)c(Cl)c2)C1(C#N)C#N | -0.6% (inactive)
COc1cc(CC/C(C)=N/O)ccc1O | 0.52% (inactive)
O=C(Sc1ccccc1)c1ccc(C(F)(F)F)cc1 | -0.46% (inactive)
